Assay results published in PubChem BioAssay AID1851 (National Center for Advancing Translational Sciences (NCATS), 2009).
Values joined by “and” are separate entries in the source; they are usually repeats but may differ in a detail not shown here. Identical values can stand only once. Among all 16,000 compounds or so, about 5,800 (36%) were called active. Inconclusive results (about 23%) are left out. Calls come from the whole dose curve; as a rule, active = well fitted curve in the direction sought with a large enough effect; inconclusive = small, poorly fitted or top-dose-only effect, or effect the other way; inactive = no such curve, though single readings can be large or run the other way. The list shows a part of the results. A structure can be active in one record and inactive in another.

Biological target: Cytochrome P450 2C19 (Homo sapiens) (UniProt P33261)
Sequence (P33261 whole entry, looked up): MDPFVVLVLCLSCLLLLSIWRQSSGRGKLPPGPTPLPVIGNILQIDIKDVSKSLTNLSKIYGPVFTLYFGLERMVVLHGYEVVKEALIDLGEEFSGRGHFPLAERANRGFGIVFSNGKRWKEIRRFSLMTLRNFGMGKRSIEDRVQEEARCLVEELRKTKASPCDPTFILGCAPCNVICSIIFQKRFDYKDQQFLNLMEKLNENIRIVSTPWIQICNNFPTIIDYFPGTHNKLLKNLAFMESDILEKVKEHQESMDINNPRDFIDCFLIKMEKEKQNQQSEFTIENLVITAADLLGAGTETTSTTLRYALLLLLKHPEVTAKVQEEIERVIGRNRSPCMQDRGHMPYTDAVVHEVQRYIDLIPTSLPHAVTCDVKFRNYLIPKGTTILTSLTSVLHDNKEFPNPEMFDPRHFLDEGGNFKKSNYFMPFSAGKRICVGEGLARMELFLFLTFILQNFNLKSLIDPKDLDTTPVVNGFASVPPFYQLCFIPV
Assay: Cytochrome panel assay with activity outcomes
Conditions: recombinant CYP, pro-luciferin dealkylation, luminescence, p450-cyp2c19; series mostly up to 57.1 µM; activity, negative = inhibition: at the top concentration
% is set by controls: 0 for no effect and ±100 for the full control effect.

SMILES | activity, negative = inhibition | AC50
COc1ccc(CNc2ncnc3ccc(-c4cccc(C#N)c4)cc23)c(OC)c1 | -35.9% (inactive) | 
COc1ccc(NC(=O)N2CCCC3(CCN(C(=O)c4cnccn4)CC3)C2)cc1 | -10.3% (inactive) | 
CC(C)=CCC/C(C)=C/CO/N=C1/C[C@@H](O)[C@@H](O)[C@@H]2[C@@H]3C(=O)N(C4CCCCC4)C(=O)[C@H]3CC[C@@H]12 | -41.2% [at 11.4 µM] (inactive) | 
Cc1ncc([N+](=O)[O-])n1CC(=O)NCc1ccccc1 | -0.585% (inactive) | 
CCCS(=O)(=O)N1CCCC(C(=O)NCCN2CCOCC2)C1 (stereo not given) | 14.8% (inactive) | 
CO[C@@H]1COC(=O)[C@H](COCc2ccccc2)NC(=O)C/C=C\[C@@H](C)[C@H](OC)COC(=O)[C@@H](C)NC(=O)C/C=C\[C@H]1C | 5.67% [at 11.4 µM] (inactive) | 
N[C@@H](Cn1cc(F)c(=O)[nH]c1=O)C(=O)O | -26.3% (inactive) | 
Cn1c(CCNC(=O)c2ccccc2Cl)n[nH]c1=S | 22.3% (inactive) | 
COc1cccc(-c2cc(C(F)(F)F)nc(N3CCOCC3)n2)c1 |  | 25.1 µM (active)
COc1cc(NCCC(=O)O)c2ncccc2c1 | -14.2% [at 11.4 µM] (inactive) | 
CCOC(=O)C1C(=O)C=C(c2ccc(NS(C)(=O)=O)cc2)CC1c1ccco1 (stereo not given) |  | 14.1 µM (active)
COc1ccccc1CNc1ncncc1-c1ccccc1Cl |  | 1.26 µM (active)
CS(=O)(=O)Nc1cccc(-c2ccc3ncnc(NCc4cccs4)c3c2)c1 |  | 15.8 µM (active)
O=C(Nc1ccc(Cl)cc1)OCc1cc(-c2ccccc2Cl)on1 |  | 0.316 µM (active)
CCN(C1CCCCC1)S(=O)(=O)c1ccc(S(=O)(=O)NCc2ccncc2)cc1 |  | 1.58 µM (active)
OCCNc1nc2ccccc2[nH]1 | -39.8% (inactive) | 
CS(=O)(=O)N1CCC[C@@]2(CCN(c3ccccn3)C2)C1 | -1% (inactive) | 
N#Cc1cccc(-c2cc(NCc3cccs3)ncn2)c1 |  | 10 µM (active)
COC(=O)c1nn(-c2ccccc2)c(=O)cc1Oc1ccccc1 |  | 14.1 µM (active)
C[C@@H](C(=O)Cc1ccc2ccccc2c1)[C@@H]1C[C@@]1(C)[C@@H](NP(=O)(c1ccccc1)c1ccccc1)c1ccccc1 | -26.1% (inactive) | 
COc1cc(/C=N/NC(=O)c2cccs2)ccc1OCc1ccccc1 |  | 1.41 µM (active)
N#Cc1ccc(CN2CC[C@@]3(CCCN(C(=O)c4cc(C(F)(F)F)cc(C(F)(F)F)c4)C3)C2)cc1 | -26.1% (inactive) | 

SMILES | activity, negative = inhibition | AC50
Cc1ccc(S(=O)(=O)c2c(C)nn(C(C)(C)C)c2OC(=O)c2cccs2)cc1 |  | 1 µM (active)
c1cncc(CNc2nc(-c3ccc4c(c3)OCO4)nc3ccccc23)c1 |  | 10 µM (active)
NCS(=O)(=O)O | 8.81% [at 11.4 µM] (inactive) | 
Cc1ccc(C(=O)CNc2nc3c(c(=O)[nH]c(=O)n3C)n2Cc2ccccc2)cc1 |  | 5.62 µM (active)
O=C(O)CCCCCNC(=O)c1ccccc1Br | -30.4% (inactive) | 
COc1ccccc1CNc1ccnc(-c2c(C)noc2C)n1 |  | 1 µM (active)
CCNc1ncc2nc(-c3cccs3)c(=O)n(C[C@H]3CCCO3)c2n1 | -9.35% (inactive) | 
COc1ccc(CCC(C)Nc2cccc(F)c2)cc1 (stereo not given) |  | 0.891 µM (active)
O=S(=O)(NCc1cn2ccsc2n1)c1ccc(Oc2ccccc2)cc1 |  | 10 µM (active)
CCn1nc(C(=O)Nc2ccccc2C)c(Cl)c1Cl | -24.3% (inactive) | 
COc1ccc2c(c1)Cc1cc(N=[N+]([O-])c3ccc4c(c3)Cc3cc(OC)ccc3-4)ccc1-2 | -35.1% [at 11.4 µM] (inactive) | 
Cc1nc2c(C#N)c(C)[nH]n2c(=O)c1Cc1ccccc1 | -16.2% (inactive) | 
O=C(N/N=C(\c1ccccc1)c1cccnc1)C(O)(c1ccccc1)c1ccccc1 | -19.4% (inactive) | 
O=C(Cc1ccccc1[N+](=O)[O-])NCCSCc1c(F)cccc1Cl |  | 2.51 µM (active)
Cc1noc(C)c1C(=O)N1CCC[C@@]2(CCN(c3ncccn3)C2)C1 | -14% (inactive) | 
O=C1c2ccccc2C(=O)N1C[C@]1(C(=O)O)NCCS1(=O)=O | -9.77% [at 11.4 µM] (inactive) | 
COC(=O)c1scc(C)c1NC(=O)Cc1ccccc1 |  | 15.8 µM (active)
C=CCNCCCCOc1c(Cl)cc(C)cc1Br |  | 8.91 µM (active)
O=C(N/C(=C/c1cccs1)c1nc2ccccc2[nH]1)c1ccccc1 | -29.6% (inactive) | 
CN(Cc1ccco1)c1ncncc1-c1ccc2c(c1)OCO2 |  | 0.126 µM (active)
N#Cc1c(-c2ccccc2)nc2n(c1=O)CCS2 |  | 15.8 µM (active)
CO[C@H]1COC(=O)C/C=C\[C@H](C)[C@@H](OC)COC(=O)[C@@H](C)COC(=O)C/C=C\[C@@H]1C | -29.5% [at 11.4 µM] (inactive) | 

SMILES | activity, negative = inhibition | AC50
COc1ccc(NC(=O)N2CC[C@@]3(CCCN(C(=O)c4c(C)noc4C)C3)C2)cc1 | 49.9% (inactive) | 
C[C@@H](C(=O)NCCc1c[nH]c2ccccc12)[C@@H]1C[C@@]1(C)[C@@H](NC(=O)OCc1ccccc1)c1ccccc1 |  | 0.794 µM (active)
COc1ccc(NC(=O)N2CC3(CCN(C(=O)c4csnn4)CC3)C2)cc1 | 18% (inactive) | 
COCCn1c(C)cc2c(c1=O)C(c1ccccc1F)C(C#N)=C(N)O2 (stereo not given) |  | inactive
CCNc1ncc2nc(-c3cc(F)cc(F)c3)c(=O)n(Cc3cccs3)c2n1 | 2.98% (inactive) | 
Fc1ccc(C(OCCCc2cnc[nH]2)c2ccc(F)cc2)cc1 |  | 0.00398 µM (active)
COc1ccc2[nH]cc(CCNc3cc(-c4cccc(C#N)c4)ncn3)c2c1 |  | 7.94 µM (active)
C/C(CCC(=O)OC[C@@H]1O[C@H](C#Cc2ccccc2)C=C[C@@H]1Oc1ccc(C)cc1)=N/O[C@@H](C)c1cn([C@H](CO)Cc2ccccc2)nn1 |  | 3.98 µM (active)
Cc1ccc(CNC(=O)C2CC(c3ccccc3[N+](=O)[O-])=NO2)cc1 (stereo not given) |  | 3.16 µM (active)
N[C@H](C(=O)O)c1ccc(C(=O)O)c(O)c1 | 25.4% (inactive) | 
CCn1c2ccccc2c2cc(NC(=O)C/C(C)=N/NC(=O)c3ccccc3N)ccc21 |  | 2.24 µM (active)
COc1ccc(-n2c(=O)c(-c3ccc(Cl)cc3)nc3cnc(N4CCNCC4)nc32)cc1 | -24.1% (inactive) | 
Cc1scc2c1N(C(=O)CN1CCN(C)CC1)c1ccccc1NC2=O |  | inactive and 3.98 µM (active)
C[C@@H](C(=O)Nc1ccc2ccccc2c1)[C@H]1C[C@]1(C)[C@H](NS(=O)(=O)c1ccc(-c2ccccc2)cc1)c1ccccc1 | -37.2% (inactive) | 
CN1CCN(c2nc(-c3ccoc3)nc3ccccc23)CC1 | -25.4% (inactive) | 
CC1=C/C(=C(/c2ccc(O)c(C)c2)c2ccccc2C(=O)O)C=CC1=O |  | 0.00316 µM (active)
CN(C(=S)NC(=O)c1ccccc1Br)C1CCCCC1 |  | 7.94 µM (active)
CCCCn1c(NCc2ccccc2NS(=O)(=O)c2ccc(C)cc2)nc2ccccc21 |  | 1.26 µM (active)
O=C(N/N=C1/C[C@@H](O)[C@@H](O)[C@@H]2[C@H]3C(=O)N(c4ccc(F)cc4F)C(=O)[C@@H]3CC[C@@H]12)OCc1ccccc1 | -16.8% [at 11.4 µM] (inactive) | 
O=C(N/N=C/c1ccccn1)c1ccco1 | 3.57% (inactive) | 
O=C(CN(Cc1ccco1)C(=O)c1cccc(Cl)c1)Nc1c(Cl)cc(Cl)cc1Cl |  | 10 µM (active)
